Results as given in PubChem BioAssay.
The source made the active and inactive calls. Unless noted, how the calls were made is not given here.

Columns and labels:
[1] = anti-His antibody binders, primary screen, artefact control for SMM control protein annotation, biochemical, small-molecule microarray, 635 nm fluorescence (AID 1128); details: anti-His Alexa647 antibody binding, higher = more signal;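 further: score merges feature fluorescence with signal-to-noise for each printed compound spot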
[2] = test system: Human papillomavirus type 1a E7 protein (residues 1-88); test: HPV1a E7 small-molecule binders, primary screen, biochemical, small-molecule microarray, residues 1-88, 635 nm (AID 1129); details: small-molecule microarray binding, fluorescence 635 nm; higher = more signal
[3] = target: Focal adhesion kinase 1 (Homo sapiens) (UniProt Q05397); test: small-molecule microarray binders of FAK, primary screen, biochemical, 635/667 nm fluorescence, BSA, DTT (AID 1130); details: PTK2 binding, 635 nm fluorescence, higher = more signal;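 further: composite of spot emission at 667 nm and signal to noise over triplicate slides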
Sequence of Focal adhesion kinase 1 (Homo sapiens) (Q05397 whole entry, looked up): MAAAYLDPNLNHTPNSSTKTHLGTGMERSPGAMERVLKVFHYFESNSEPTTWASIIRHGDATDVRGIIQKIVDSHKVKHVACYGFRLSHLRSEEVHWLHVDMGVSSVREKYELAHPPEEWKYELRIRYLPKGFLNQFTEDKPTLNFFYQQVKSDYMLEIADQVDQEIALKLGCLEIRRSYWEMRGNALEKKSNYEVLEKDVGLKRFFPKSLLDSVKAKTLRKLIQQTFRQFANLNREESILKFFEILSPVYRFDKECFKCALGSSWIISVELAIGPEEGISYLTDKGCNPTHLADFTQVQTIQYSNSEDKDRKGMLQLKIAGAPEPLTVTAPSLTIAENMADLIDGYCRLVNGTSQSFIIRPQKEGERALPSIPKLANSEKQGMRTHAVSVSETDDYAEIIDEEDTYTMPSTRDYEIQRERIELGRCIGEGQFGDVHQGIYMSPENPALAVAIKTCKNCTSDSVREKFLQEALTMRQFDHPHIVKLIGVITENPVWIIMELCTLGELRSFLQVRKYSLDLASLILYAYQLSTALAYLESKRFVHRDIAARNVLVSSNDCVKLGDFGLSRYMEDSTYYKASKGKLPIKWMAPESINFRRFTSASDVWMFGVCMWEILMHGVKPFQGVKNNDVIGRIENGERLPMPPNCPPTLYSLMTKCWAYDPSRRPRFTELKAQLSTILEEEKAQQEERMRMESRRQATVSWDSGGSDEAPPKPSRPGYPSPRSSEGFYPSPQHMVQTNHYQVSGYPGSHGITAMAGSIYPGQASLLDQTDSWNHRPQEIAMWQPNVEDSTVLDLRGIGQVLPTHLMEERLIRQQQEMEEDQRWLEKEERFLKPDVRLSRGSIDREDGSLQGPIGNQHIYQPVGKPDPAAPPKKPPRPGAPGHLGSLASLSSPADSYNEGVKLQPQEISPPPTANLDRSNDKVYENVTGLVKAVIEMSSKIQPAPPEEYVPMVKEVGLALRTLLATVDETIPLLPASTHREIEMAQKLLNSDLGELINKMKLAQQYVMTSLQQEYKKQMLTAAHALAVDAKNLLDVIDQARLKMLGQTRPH

[4] = test system: Fibrinogen (Alexa647-labelled); test: fibrinogen binders on compound microarrays, profiling panel, artefact control for SMM control-protein annotation, biochemical, small-molecule microarray, 635/667 nm fluorescence (AID 1131); details: fibrinogen-A647 binding fluorescence, higher = more signal;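 further: z-score merges 667 nm fluorescence with per-spot signal-to-noise over triplicate slides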
[5] = target: Follistatin (Homo sapiens) (UniProt P19883); test: follistatin binders on small-molecule microarrays, primary screen, biochemical, small-molecule microarray, 635/667 nm fluorescence (AID 1132); details: FST binding, 635 nm fluorescence, higher = more signal
Sequence of Follistatin (Homo sapiens) (P19883 whole entry, looked up): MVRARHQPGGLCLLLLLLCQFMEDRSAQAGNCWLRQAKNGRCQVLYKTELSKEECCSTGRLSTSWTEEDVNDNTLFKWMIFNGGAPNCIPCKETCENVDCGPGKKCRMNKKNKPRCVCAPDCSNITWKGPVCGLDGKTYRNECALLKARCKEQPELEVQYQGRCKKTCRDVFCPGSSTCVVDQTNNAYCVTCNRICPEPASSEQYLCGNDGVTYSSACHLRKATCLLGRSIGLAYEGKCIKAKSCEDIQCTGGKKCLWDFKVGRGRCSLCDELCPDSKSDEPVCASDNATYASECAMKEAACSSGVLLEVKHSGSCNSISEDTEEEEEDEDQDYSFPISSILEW

[6] = target: Fibroblast growth factor 2 (Homo sapiens) (UniProt P09038); test: FGF2 binders on small-molecule microarrays, primary screen, biochemical, small-molecule microarray, 635/667 nm fluorescence (AID 1133); details: small-molecule microarray binding, FGF2, fluorescence 635/667; higher = more signal
Sequence of Fibroblast growth factor 2 (Homo sapiens) (P09038 whole entry, looked up): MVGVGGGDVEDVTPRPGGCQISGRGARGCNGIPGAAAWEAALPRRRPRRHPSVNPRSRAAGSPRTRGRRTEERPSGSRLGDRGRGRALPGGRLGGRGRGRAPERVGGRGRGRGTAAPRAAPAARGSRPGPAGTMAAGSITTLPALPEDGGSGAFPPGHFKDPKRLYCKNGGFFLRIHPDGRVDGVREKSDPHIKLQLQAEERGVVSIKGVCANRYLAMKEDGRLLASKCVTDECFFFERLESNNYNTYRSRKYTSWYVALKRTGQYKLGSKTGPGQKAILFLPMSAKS

[7] = mitochondrial membrane potential change in A549 cells, profiling panel, cell-based, JC-1 fluorescence, basal, 24 h, 100 nL (AID 1138); details: higher = more signal;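 further: A549 lung adenocarcinoma cells under basal conditions with no added stimulus; test concentration not given here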
[8] = test system: Lefty1; test: Lefty1 binders on small-molecule microarrays, primary screen, biochemical, small-molecule microarray, 635/667 nm fluorescence (AID 1139); details: small-molecule microarray binding, fluorescence 635/667; higher = more signal
[9] = test system: wheat germ agglutinin (Triticum aestivum), Alexa647-labelled; test: wheat germ agglutinin binders on compound microarrays, profiling panel, artefact control for SMM control-protein annotation, biochemical, small-molecule microarray, 635/667 nm fluorescence (AID 1140); details: WGA-A647 binding, 635 nm fluorescence, higher = more signal;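 further: score merges 667 nm feature emission with signal to noise over triplicate slides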
[10] = target: Luciferin 4-monooxygenase (Photinus pyralis) (UniProt P08659); test: firefly luciferase enzyme inhibitors, primary screen, biochemical, luminescence, purified enzyme, 2006 set (AID 1141); details: SteadyGlo luminescence, 30 min, higher = more signal, called active from +8 up or from −8 down;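 further: cell-free assay with purified firefly luciferase at 100 ng per well in PBS; test concentration not given here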
Sequence of Luciferin 4-monooxygenase (Photinus pyralis) (P08659 whole entry, looked up): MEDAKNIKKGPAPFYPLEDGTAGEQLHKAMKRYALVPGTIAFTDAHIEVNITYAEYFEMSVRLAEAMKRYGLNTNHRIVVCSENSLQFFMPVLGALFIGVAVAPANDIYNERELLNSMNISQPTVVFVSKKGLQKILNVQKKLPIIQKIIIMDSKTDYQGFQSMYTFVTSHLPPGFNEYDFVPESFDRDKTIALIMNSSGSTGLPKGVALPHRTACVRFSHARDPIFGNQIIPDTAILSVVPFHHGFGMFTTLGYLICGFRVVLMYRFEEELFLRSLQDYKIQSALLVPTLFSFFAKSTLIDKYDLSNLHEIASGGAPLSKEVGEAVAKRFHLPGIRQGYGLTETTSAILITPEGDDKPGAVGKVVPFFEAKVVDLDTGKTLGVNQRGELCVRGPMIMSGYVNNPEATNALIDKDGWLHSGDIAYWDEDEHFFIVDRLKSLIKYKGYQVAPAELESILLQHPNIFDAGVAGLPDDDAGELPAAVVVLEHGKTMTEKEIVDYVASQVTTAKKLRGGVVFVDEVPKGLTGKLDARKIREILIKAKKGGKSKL

[11] = test system: Wnt5a (protein binding on small-molecule microarray); test: Wnt5a binders on small-molecule microarray, primary screen, biophysical, 635/667 nm fluorescence (AID 1142); details: 635 nm fluorescence, higher = more signal;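 further: fluorescence read at 667 nm with signal to noise per printed feature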
[12] = cell viability in Huh7 cells, primary screen, cytotoxicity control for HCV replication inhibitor project, CellTiter-Glo luminescence, basal, 48 h (AID 1143); details: Huh7 HCV replicon, higher = more signal, called active from +8 up or from −8 down;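 further: Huh7 hepatoma cells carrying a hepatitis C replication reporter with no stimulus; test concentration not given here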
[13] = P. aeruginosa biofilm formation inhibitors, primary screen, PAO1 strain, BacTiter-Glo luminescence, LB-PBS (AID 1144); details: 12 h, higher = more signal
[14] = CREB reporter modulators without forskolin, primary screen, cell-based, PC12, CRE-LacZ reporter, unstimulated (AID 1145); details: no forskolin, luminescence, 4.5 h, higher = more signal, called active from +8 up or from −8 down
[15] = CREB reporter modulators under forskolin, primary screen, cell-based, PC12, CRE-LacZ reporter, forskolin-stimulated (AID 1146); details: luminescence, 4.5 h, higher = more signal, called active from +8 up or from −8 down;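 further: PC12 cells with 6xCRE LacZ reporter stimulated by forskolin 10 µM; beta-galactosidase reporter signal reflecting CREB driven transcription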
[16] = target: Streptavidin (Streptomyces avidinii) (UniProt P22629); test: streptavidin binders on small-molecule microarray, primary screen, artefact control for SMM compound annotation, biophysical, 635/667 nm fluorescence (AID 1147); details: streptavidin binding, higher = more signal;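 further: signal reflects streptavidin binding to arrayed compounds as a control protein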
Sequence of Streptavidin (Streptomyces avidinii) (P22629 whole entry, looked up): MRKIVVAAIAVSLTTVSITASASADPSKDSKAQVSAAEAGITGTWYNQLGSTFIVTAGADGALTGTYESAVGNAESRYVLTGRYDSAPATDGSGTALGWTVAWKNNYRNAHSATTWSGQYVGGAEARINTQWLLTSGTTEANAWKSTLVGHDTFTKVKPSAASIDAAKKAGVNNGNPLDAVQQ

[17] = small-molecule binders of probe aInhba, primary screen, biochemical, small-molecule microarray, 635/667 nm fluorescence (AID 1148); details: higher = more signal;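 further: score merges 667nm spot fluorescence with signal-to-noise for antibody binding to printed compounds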
[18] = target: Torsin-1A (Homo sapiens) (UniProt O14656); test: torsin A binders from cell lysate, primary screen, small-molecule microarray, wild-type, 635/667 nm (AID 1149); details: COS7 hTOR1A-WT lysate, 635 nm fluorescence, higher = more signal
Sequence of Torsin-1A (Homo sapiens) (O14656 whole entry, looked up): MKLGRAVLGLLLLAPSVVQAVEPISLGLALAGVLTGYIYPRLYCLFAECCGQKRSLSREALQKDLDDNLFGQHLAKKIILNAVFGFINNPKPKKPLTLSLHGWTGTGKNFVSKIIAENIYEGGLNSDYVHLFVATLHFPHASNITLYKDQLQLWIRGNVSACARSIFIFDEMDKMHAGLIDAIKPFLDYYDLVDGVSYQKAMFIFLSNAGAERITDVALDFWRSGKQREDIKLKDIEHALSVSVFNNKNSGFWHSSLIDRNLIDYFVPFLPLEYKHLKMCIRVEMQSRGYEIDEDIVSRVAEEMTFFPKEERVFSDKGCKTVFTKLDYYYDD

[19] = target: Torsin-1A (Homo sapiens) (UniProt O14656); test: small-molecule binders of mutant TOR1A in lysate, primary screen, cell lysate, small-molecule microarray, COS7 lysate, 635/667 nm fluorescence (AID 1150); details: COS7 hTOR1A mutant lysate, 635 nm fluorescence, higher = more signal;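 further: score pools 667 nm emission and signal to noise measuring lysate protein binding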
[20] = test system: Sonic hedgehog protein (Shh); test: small-molecule binders of Shh protein, primary screen, biochemical, small-molecule microarray, 635/667 nm fluorescence (AID 1151); details: small-molecule microarray binding, 635 nm fluorescence; higher = more signal;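 further: Shh protein binding to compounds spotted on small-molecule microarray slides; score combines spot fluorescence intensity with signal-to-noise across triplicate slides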

Row | Compound | composite z-score [1] | composite z-score [2] | composite z-score [3] | composite z-score [4] | composite z-score [5] | composite z-score [6] | z-score [7] | composite z-score [8] | composite z-score [9] | z-score [10] | composite z-score [11] | z-score [12] | z-score [13] | z-score [14] | z-score [15] | composite z-score [16] | composite z-score [17] | composite z-score [18] | composite z-score [19] | composite z-score [20]
1 | CC(CO)N1C(=O)[C@@H]2[C@H]3C(=O)OCC=C[C@H]3OC23C=CCN(Cc2ccccc2)C(=O)[C@@H]13 (stereo not given in full) | 0.543 | -0.696 | 0.769 | -0.854 | -0.139 | -0.173 | -0.376 | -0.279 | 0.22 | -3.05 (inactive) | 0.0691 | 0.0021 (inactive) | -1.11 (inactive) | -1.44 (inactive) | -1.08 (inactive) | -0.245 | -0.21 | -1.32 | -0.14 | -0.0627
2 | COc1ccccc1CN1C(=O)c2ccccc2[C@](Cc2ccccc2I)(C(=O)NCC(F)(F)F)[C@@H]1c1ccc(CO)cc1 | 2.25 | 1.24 | 0.473 | 0.74 | 1.26 | 0.342 | -0.878 | 0.168 | 0.887 | 0.347 (inactive) | 0.431 | -2.75 (inactive) | -0.243 (inactive) | -0.735 (inactive) | 6.82 (inactive) | 1.14 | 0.189 | 1.36 | -0.103 | 0.251
3 | CCOC(=O)C[C@H]1[C@H](OC(=O)c2ccccc2-c2ccccc2)[C@@H](NC(=O)C2CCCCC2)c2cc(OCCCO)ccc2N1C(=O)Cc1ccc(OC)cc1 | 0.0271 | -0.525 | 0.559 | -0.873 | -0.211 | -0.377 | 1.58 | 0.442 | 0.752 | 0.0079 (inactive) | 0.0136 | -0.226 (inactive) | 0.642 (inactive) | 4.65 (inactive) | 0.899 (inactive) | 0.0611 | -0.0736 | -0.0183 | 0.307 | -0.0275
4 | Cc1ccc(S[C@]2(C(=O)O)CC(=O)N(C3Cc4ccccc4C3)[C@@H]2c2ccc(CO)cc2)cc1 | 3.14 | 0.246 | 0.583 | -0.428 | -0.987 | -0.306 | 0.225 | -0.889 | -0.339 | -0.675 (inactive) | -0.127 | 0.121 (inactive) | 0.0572 (inactive) | 0.001 (inactive) | 0.629 (inactive) | -0.395 | 0.0018 | 0.794 | 0.431 | -0.3
5 | CCOC(=O)C1=CC[C@@H](c2ccccc2C(F)(F)F)N(S(=O)(=O)c2ccc(C)cc2)[C@H]1c1ccc(C#N)cc1 | 0.915 | 1.15 | -0.0446 | 0.647 | 0.507 | 0.437 | -1.92 | -0.0373 | 1.08 | 1.47 (inactive) | 0.125 | -1.96 (inactive) | -0.29 (inactive) | -0.676 (inactive) | 0.465 (inactive) | 1.11 | 0.367 | 0.502 | 0.512 | 0.494
6 | C=CCC(OC(C)=O)[C@@H]1[C@@H](N(Cc2cc3ccccc3o2)C(=O)c2ccc(C)cc2)c2cc(OCCCO)ccc2N1C(=O)Cc1ccc(OC)cc1 (stereo not given in full) | 0.0464 | -0.454 | 0.0903 | 0.0839 | 0.924 | 0.158 | 1.33 | -0.0083 | 0.273 | -1.37 (inactive) | 0.525 | -0.102 (inactive) | -0.491 (inactive) | 0.558 (inactive) | -0.409 (inactive) | 1.57 | -0.0044 | -0.28 | 0.0194 | 0.809
